Source: PubChem BioAssay (several laboratories)
Keap1 Nrf2 FP: Keap1-Nrf2 protein-protein interaction inhibitors, primary screen, biochemical, fluorescence polarization, single point. Kelch-like ECH-associated protein 1 (Homo sapiens), Q14145. Keap1 Kelch-Nrf2 peptide fluorescence polarization, 1536-well. inhibition, % at 9.4 µM. 340,000 compounds, 0.15% hits. AID 504523, 2011; in the data active = inhibition above about 12%; inconclusive = no clear call, values can overlap the other calls; inactive = below about 7.3%;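 also: human Keap1 Kelch domain with fluorescein labeled Nrf2 9mer peptide probe; 0% = neutral control wells and 100% = peptide positive control; higher means more block of Keap1 binding to Nrf2 peptide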
LANA DNA inh: inhibitors of KSHV C-LANA binding to DNA, primary screen, biochemical, fluorescence polarization, FAM-LBS DNA, MBP-C-LANA, single point; inhibition, % at 9 µM; AID 504423, 2011; 340,000 compounds, 0.078% hits; Kaposi's sarcoma herpesvirus LANA C-terminal domain (residues 932-1162) DNA binding;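 active = highest replicate inhibition at or above 60% at 9 µM, even if other replicates fall short; inactive = all replicates below 60% inhibition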;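 also: 0% = neutral control wells and 100% = 4 µM acridine orange control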
cardiac RTF act: cardiac RTF calcium sensitivity activators, primary screen, biochemical, IANBD-TnC fluorescence, EC20 calcium | 340,000 compounds, 0.24% hits | Troponin I, cardiac muscle (Homo sapiens) + Troponin T, cardiac muscle (Homo sapiens) + … | AID 493008, 2010 | IANBD-labeled TnC RTF fluorescence at EC20 calcium; 0% EC20 calcium, 100% full calcium | activation, % at 7.2 µM;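 active = activation above the mean over all tested compounds plus 3 SD, cut at about 30% in these data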;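 also: rise in fluorescence read as greater calcium sensitivity of cardiac thin filaments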
LANA-H2A inh: blockers of LANA interaction with H2A/H2B – biochemical, FP readout, HTS, primary screen | Protein LANA1 (Human herpesvirus 8 type P (isolate GK18)), Q9QR71 | cell-free LANA-H2A/H2B peptide, fluorescence polarization | inhibition, % (no concentration beside the values) | 320,000 compounds, 0.6% hits | AID 2629, 2010; in the data active = inhibition mostly above about 10%, no sharp cut-off; inactive = mostly below about 6.7%
E coli Lon inh: inhibitors of E. coli Lon protease, primary screen, biochemical, fluorescence polarization; 360,000 compounds, 0.42% hits; inhibition, % at 7.94 µM; purified E. coli Lon protease; AID 602123, 2011; P0A9M0; in the data active = inhibition above about 13%, passing the limit was not always enough;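 also: 0% = enzyme with probe and DMSO and 100% = no enzyme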
Cardiac RTF inh: cardiac RTF calcium sensitivity inhibitors, primary screen, biochemical, IANBD-TnC fluorescence, EC70 calcium; IANBD-labeled cardiac RTF, Ca2+ fluorescence; 340,000 compounds, 0.12% hits; inhibition, % at 7.15 µM; Troponin I, cardiac muscle (Homo sapiens) + Troponin T, cardiac muscle (Homo sapiens) + …;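 active = inhibition above the mean inhibition of all tested compounds plus 3 SD, cut at about 17% in these data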;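 also: assay run at fixed EC70 calcium of 1.6 mM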
Starred values were filed as active, the others as inactive; i = inactive; ? = inconclusive; / = not tested or not shown; + = active, no number. A selection: hits, their analogues and other compounds. The true share with any hit is near 1.3%.

SMILES	Keap1 Nrf2 FP	LANA DNA inh	cardiac RTF act	LANA-H2A inh	E coli Lon inh	Cardiac RTF inh
Cn1c(=O)c(=O)n(C)c2cc(S(=O)(=O)N3CCCCCC3)ccc21	1	0	6	5	-1	-6
N#Cc1cc2c(nc1SCc1ccccc1)CCC2	-3	1	-6	0	0	-7
CC(=O)Nc1c(NC(C)(C)C)c2ccccc2oc1=O	4	-1	3	-1	0	0
C=CC[C@@H](CC(=O)N[C@H](CO)Cc1ccccc1)C(=O)N[C@@H](COC(=O)[C@@H](CC=C)Cc1ccc(F)cc1)Cc1ccccc1	5	-2	-7	175*	1	-1
N=C(N)c1ccc(O)cc1	-5	-1	11	-1	2	-6
CCN(CC(=O)Nc1ccc(N2CCOCC2)cc1)C(=O)COc1ccccc1OC	-4	0	0	10*	6	-7
CC1(C)CC(=O)c2cnc(NC3CC3)nc2C1	-1	1	4	18*	-11	0
CCOC(=O)C1CCN(C(=O)C2CCN(c3nn4c(=O)cc(C)nc4s3)CC2)CC1	-2	1	-1	-8	-12	6
O=C(NCCC1=CCCCC1)c1cc(-c2ccncc2)nc2ccccc12	-4	0	3	-2	-11	-1
Cc1ccc(S(=O)(=O)N2CCC(C(=O)NCc3ccccc3Cl)CC2)cc1	-5	0	12	93*	15	0
COc1ccc(C2(C)NC(=O)N(CC(=O)NCc3ccccc3)C2=O)cc1OC (stereo unspecified)	4	0	2	25*	12	4
CCN(CC)CCN1C(=O)C(O)=C(C(=O)c2ccc(C)o2)C1c1ccccn1 (stereo unspecified)	/	/	/	16*	/	/
COc1ccc(/C=c2\s/c(=C/C(=O)c3ccc(C)cc3)[nH]c2=O)c(OC)c1	2	1	99*	3	i	-166
COc1ccccc1C(=O)NC(=O)COC(=O)c1nc2nc(C)cc(C)n2n1	-1	0	-4	2	0	1
COc1ccc(C)cc1Nc1n[n+](-c2ccccc2)c(-c2cc([N+](=O)[O-])cc(OC)c2O)s1	-9	-2	46*	-2	-37	-80
COc1ccccc1N1CCN(C2CC(=O)N(c3cccc(Cl)c3)C2=O)CC1 (stereo unspecified)	-3	2	3	21*	-2	-3
Cc1ccc(C(C(=O)NC(C)(C)C)N(CC2CCCO2)C(=O)CCC(=O)Nc2ccccn2)cc1 (stereo unspecified)	-1	-1	-2	22*	-6	-6
CC1CC(=O)NN=C1c1ccc(N(C)C)c([N+](=O)[O-])c1 (stereo unspecified)	-3	0	0	-2	-3	-2
CN(C)c1ccc(/C=C/c2ccc3ccccc3n2)cc1	-6	0	42*	-10	-133	-50
CCCCN1C(=O)/C(=C/C=C2\N(C)c3ccccc3C2(C)C)SC1=S	/	/	/	-1	/	/
FC(F)(F)c1ccc(C2[C@H]3CN(CC4CCCCC4)[C@H](c4ccccc4)C34CC2(c2cccnc2)C4)cc1 (stereo partly specified)	-7	2	-5	3	-8	-9
Cc1ccnc(NS(=O)(=O)c2ccc(NS(=O)(=O)c3cc(Cl)ccc3Cl)cc2)n1	-2	-1	3	14*	2	-9
O=C(Nc1ccc(F)c(Cl)c1)C1CC(=O)N(Cc2ccco2)C1 (stereo unspecified)	-6	1	-3	+	-3	0
CCN(CC)c1ccc(/C=C2/SC(=O)N(C(C)C)C2=O)o1	-124	-9	155*	/	-172	-114
Oc1ccc(CCNc2c3ccccc3nc3ccccc23)cc1O	-6	-8	-1	14*	-3	3
SMILES	Keap1 Nrf2 FP	LANA DNA inh	cardiac RTF act	LANA-H2A inh	E coli Lon inh	Cardiac RTF inh
CC(C)CN(C)Cc1c(C(=O)N2CCc3ccccc3C2)nc2ccc(Cl)cn12	-8	-3	13	17*	2	-11
CCC(=O)N(Cc1cc2ccc(C)cc2n2nnnc12)C1CCCCC1	-1	1	3	14	-3	7
O=C(CCN1N=C(c2ccccc2)CCC1=O)NCC1CCCO1 (stereo unspecified)	0	0	0	1	9	-7
CCc1cccc(NC(=O)CC2SC(N3CCCC3)=NC2=O)c1 (stereo unspecified)	-4	-2	-1	-2	-1	-6
Cc1ccc(C2(C)NC(=O)N(CC(=O)N(Cc3ccccc3)C(C)(C)C)C2=O)cc1 (stereo unspecified)	2	-1	-9	17*	-32	-1
Cc1c(Cl)cccc1N(CC(=O)O)S(C)(=O)=O	1	0	1	11*	1	-4
Cc1[nH]c2ccccc2c1/C=C/c1cc[n+](C)cc1	-136	-39	95*	/	-418	-134
CCCCOC(=O)CSc1nc2c(c(=O)[nH]c(=O)n2C)n1C/C=C(\C)Cl	-3	-1	6	12*	1	-11
S=C(NCc1cccs1)Nc1cccc(Cl)c1	4	1	-3	-2	5	0
C[C@]12CC[C@@H]3c4ccc(O)cc4C(=O)C[C@H]3[C@@H]1CC[C@@H]2O	-1	0	-4	3.5*	-2	0
CCO[C@H]1OC(C(=O)N2CCN(Cc3ccc4c(c3)OCO4)CC2)=C[C@@H](c2ccccc2)[C@@H]1CCCO	-3	-2	6	7	2	6
N#C/C(=C\c1coc2ccc(O)cc2c1=O)C(=O)Nc1nc2ccccc2s1	-111	-1	313*	-5	-409	i
N#C/C(=C(/O)c1ccc(Br)s1)c1nc2ccccc2[nH]1	2	1	-7	2	3	-6
C/C(=N\NC(=O)c1cccc(N/N=C(\C)c2cc(O)ccc2O)c1)c1cc(O)ccc1O	-3	-3	-3	3	6	4
